Consider 25 targets from the supplement of paper PMC10849652.

About 8,800 targets were measured; listed, in parts, are those with a hit and a random draw of the rest. About 0.5% of all pairs of compound and target were hits. Values without a mark were called inactive.

Sequence of UniProt Q9P003 (Q9P003 whole entry, looked up): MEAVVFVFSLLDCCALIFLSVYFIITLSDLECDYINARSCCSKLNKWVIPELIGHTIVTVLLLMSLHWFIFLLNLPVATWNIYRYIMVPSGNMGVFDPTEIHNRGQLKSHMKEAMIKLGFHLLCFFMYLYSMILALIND
Sequence of UniProt Q9BW66 (Q9BW66 whole entry, looked up): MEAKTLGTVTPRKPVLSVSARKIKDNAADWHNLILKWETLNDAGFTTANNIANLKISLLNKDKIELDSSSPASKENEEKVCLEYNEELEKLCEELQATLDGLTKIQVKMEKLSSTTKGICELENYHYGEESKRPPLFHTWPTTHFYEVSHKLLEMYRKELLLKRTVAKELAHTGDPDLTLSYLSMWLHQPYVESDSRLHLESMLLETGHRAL
Sequence of UniProt P48730 (P48730 whole entry, looked up): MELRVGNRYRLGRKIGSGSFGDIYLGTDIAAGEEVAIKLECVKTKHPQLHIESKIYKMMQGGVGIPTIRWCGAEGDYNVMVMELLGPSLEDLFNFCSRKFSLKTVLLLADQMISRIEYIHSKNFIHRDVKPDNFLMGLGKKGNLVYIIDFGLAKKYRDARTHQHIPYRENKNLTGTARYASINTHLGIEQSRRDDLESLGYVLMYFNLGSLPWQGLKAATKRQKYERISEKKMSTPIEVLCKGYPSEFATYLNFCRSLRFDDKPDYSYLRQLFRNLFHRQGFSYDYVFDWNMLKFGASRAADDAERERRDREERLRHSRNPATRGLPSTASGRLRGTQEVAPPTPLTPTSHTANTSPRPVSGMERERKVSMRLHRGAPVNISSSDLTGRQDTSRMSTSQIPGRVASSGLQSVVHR
Sequence of UniProt O75122 (O75122 whole entry, looked up): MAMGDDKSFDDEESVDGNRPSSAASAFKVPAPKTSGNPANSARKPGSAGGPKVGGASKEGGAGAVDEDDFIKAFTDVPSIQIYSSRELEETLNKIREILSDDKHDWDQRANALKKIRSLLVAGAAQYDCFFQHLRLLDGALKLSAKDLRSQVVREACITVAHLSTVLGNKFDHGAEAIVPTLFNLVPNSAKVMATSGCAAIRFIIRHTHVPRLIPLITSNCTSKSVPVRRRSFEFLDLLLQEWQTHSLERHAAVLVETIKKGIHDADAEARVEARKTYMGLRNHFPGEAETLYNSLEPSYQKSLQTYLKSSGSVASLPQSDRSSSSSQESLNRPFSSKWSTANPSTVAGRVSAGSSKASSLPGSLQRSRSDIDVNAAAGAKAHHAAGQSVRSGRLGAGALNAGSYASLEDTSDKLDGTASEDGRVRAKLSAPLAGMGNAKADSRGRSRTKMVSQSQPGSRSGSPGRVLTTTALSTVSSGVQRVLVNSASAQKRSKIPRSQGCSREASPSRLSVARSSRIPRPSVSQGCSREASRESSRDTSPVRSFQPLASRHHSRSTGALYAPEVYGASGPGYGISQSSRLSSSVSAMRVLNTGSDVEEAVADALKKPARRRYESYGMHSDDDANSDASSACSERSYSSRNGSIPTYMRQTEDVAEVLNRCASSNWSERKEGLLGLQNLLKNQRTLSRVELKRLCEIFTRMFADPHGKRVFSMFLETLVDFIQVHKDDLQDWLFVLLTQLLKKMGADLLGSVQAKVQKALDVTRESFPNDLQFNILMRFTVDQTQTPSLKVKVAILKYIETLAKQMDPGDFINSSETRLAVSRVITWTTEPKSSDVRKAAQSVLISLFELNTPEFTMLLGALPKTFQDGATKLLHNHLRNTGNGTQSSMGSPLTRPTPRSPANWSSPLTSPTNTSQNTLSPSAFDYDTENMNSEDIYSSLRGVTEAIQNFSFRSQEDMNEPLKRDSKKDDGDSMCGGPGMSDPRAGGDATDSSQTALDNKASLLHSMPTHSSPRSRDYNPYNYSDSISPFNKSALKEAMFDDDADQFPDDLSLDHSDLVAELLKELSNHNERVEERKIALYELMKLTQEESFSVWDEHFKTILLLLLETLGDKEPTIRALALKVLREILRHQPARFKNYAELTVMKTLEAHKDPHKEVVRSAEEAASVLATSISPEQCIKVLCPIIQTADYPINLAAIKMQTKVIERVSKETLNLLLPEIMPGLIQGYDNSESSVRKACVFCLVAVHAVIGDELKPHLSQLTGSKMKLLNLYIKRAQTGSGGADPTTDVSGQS
Sequence of UniProt Q08345 (Q08345 whole entry, looked up): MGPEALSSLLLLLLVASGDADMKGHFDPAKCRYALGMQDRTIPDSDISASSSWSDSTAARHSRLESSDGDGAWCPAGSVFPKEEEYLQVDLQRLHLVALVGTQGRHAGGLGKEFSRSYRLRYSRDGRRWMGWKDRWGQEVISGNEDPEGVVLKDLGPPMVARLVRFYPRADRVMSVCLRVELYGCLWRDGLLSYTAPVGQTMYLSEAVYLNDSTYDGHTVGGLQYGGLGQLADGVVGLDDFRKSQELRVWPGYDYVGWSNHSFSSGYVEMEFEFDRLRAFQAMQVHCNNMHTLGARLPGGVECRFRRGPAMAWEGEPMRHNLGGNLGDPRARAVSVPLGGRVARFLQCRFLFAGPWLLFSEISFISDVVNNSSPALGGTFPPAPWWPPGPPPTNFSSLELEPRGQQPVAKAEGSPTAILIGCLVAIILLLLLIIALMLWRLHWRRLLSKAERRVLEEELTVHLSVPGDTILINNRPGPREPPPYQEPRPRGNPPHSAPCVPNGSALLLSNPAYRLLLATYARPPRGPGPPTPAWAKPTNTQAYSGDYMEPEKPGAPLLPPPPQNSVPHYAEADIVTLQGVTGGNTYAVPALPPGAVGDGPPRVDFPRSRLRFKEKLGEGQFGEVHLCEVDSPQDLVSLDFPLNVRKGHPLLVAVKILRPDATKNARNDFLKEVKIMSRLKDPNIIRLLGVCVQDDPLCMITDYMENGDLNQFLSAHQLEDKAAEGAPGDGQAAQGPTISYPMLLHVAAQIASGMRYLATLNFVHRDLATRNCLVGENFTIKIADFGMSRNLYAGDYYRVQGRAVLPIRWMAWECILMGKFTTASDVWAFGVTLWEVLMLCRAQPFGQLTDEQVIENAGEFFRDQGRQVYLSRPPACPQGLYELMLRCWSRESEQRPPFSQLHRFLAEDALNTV
Sequence of UniProt Q7L7V1 (Q7L7V1 whole entry, looked up): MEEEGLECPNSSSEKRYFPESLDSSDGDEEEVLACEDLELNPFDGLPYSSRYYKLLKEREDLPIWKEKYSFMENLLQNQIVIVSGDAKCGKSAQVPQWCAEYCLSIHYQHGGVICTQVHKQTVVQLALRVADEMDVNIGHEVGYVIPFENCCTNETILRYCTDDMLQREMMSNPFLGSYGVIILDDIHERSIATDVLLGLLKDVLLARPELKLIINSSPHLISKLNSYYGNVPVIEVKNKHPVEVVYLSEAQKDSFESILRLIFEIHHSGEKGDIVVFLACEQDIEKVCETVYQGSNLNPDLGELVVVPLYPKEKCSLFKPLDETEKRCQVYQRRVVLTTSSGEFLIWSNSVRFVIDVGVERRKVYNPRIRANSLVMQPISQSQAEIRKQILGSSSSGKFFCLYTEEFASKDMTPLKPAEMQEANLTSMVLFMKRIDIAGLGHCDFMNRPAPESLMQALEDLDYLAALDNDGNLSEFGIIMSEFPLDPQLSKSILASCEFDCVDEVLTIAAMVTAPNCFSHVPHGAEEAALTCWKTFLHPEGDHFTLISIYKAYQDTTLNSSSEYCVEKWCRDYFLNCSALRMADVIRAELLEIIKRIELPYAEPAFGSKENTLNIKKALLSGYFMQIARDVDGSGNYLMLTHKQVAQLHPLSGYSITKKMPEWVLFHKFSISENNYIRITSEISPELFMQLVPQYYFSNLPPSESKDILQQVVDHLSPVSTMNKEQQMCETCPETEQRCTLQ
Sequence of UniProt P50570 (P50570 whole entry, looked up): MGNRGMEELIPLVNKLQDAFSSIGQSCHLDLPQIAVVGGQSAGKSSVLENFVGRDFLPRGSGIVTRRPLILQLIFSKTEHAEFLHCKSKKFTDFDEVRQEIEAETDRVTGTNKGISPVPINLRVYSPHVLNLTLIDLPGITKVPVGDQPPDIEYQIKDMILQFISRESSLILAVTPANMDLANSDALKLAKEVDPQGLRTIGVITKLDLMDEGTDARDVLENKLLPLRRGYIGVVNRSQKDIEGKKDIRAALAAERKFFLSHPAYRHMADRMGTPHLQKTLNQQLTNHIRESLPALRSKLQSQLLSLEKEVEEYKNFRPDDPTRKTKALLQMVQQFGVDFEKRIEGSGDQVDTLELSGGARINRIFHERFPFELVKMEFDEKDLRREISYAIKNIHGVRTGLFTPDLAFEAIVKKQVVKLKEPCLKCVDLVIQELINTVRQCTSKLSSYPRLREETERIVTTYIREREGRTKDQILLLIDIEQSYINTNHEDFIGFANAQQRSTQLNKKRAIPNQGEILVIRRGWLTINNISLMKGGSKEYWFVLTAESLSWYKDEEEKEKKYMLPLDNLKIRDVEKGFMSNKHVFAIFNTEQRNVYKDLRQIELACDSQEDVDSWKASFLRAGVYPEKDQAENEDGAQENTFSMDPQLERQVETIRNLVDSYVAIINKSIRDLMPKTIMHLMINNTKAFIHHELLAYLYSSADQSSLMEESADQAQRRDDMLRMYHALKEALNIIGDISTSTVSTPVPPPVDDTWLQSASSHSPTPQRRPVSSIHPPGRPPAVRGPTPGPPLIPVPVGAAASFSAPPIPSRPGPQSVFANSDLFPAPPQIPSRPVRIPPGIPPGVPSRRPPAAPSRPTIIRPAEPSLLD
Sequence of UniProt Q6UX07 (Q6UX07 whole entry, looked up): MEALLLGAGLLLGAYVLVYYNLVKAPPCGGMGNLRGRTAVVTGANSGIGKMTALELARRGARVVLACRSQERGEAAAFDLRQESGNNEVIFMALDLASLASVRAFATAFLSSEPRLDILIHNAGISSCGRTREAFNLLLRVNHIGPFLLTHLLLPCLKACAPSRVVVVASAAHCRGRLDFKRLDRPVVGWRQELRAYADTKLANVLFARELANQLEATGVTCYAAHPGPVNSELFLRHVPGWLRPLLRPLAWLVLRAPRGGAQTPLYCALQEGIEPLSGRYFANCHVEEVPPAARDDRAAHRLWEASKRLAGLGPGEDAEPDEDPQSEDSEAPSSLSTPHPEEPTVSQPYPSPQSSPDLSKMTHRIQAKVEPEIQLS

Compound in one assay: COC(=O)[C@H](CCSC)NC(=O)C1=C(C=C(C=C1)NC[C@H](CS)N)C2=CC=CC=C2
In words: log2 fold change, soluble protein after heating vs DMSO (PISA); higher = thermal stabilisation; K562 lysate, 10 uM; active = over 0.2 and 3.5 SD of the protein, either way, in both replicates (recomputed). A digest of the protocol:
(§1)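 Following dounce homogenisation of K562 pellets in PBS pH 7.4 with 1 mM MgCl2, crude extract at 1 mg/mL protein was incubated for 30 min with 10 μM compound. Aliquots were then heated for 3 min over 48°C-58°C and pooled, NP-40 was added to 0.5% at 4°C, and soluble protein was recovered as the supernatant at 21,000xg for 90 min. Channel-sum-equalised TMTpro 16plex LC-MS/MS quantified this protein. Each value, from duplicates, is a log-two fold change in thermal stability relative to solvent controls.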
As for COL12A1 (UniProt Q99715), the log2 fold change was -0.092. DDR1 isoform 5 (UniProt Q08345): the log2 fold change was -0.094.

Turning to CNIH4 (UniProt Q9P003), the log2 fold change is -0.249. On the same count and under the same terms, under CHFR (UniProt Q96EP1) stands -0.084; under CLIP1 isoform 2 (UniProt P30622), -0.015. On the same count and under the same terms, with DALRD3 (UniProt Q5D0E6) the figure was -0.391; with CSNK1A1 (UniProt P48729), -0.005; with CLASP2 (UniProt O75122), -0.071.

As to CPLX1 (UniProt O14810), the log2 fold change is -0.415. Same read-out and setting: with CYP2S1 isoform 2 (UniProt Q96SQ9) the figure was 0. On the same count and under the same terms, with CXCL14 (UniProt O95715) the figure was 0.066. Same read-out and setting: with CSRP2 (UniProt Q16527) the figure was -0.056; with DHX32 (UniProt Q7L7V1), 0.048; with CSNK1D (UniProt P48730), 0.013.

Regarding CINP isoform 3 (UniProt Q9BW66), the log2 fold change was 0.062.

As for DNM2 isoform 4 (UniProt P50570), the log2 fold change is 0.06. The same measure, in the same setting: under DESI2 (UniProt Q9BSY9) stands -0.014; under DPY19L3 (UniProt Q6ZPD9), -0.096.

Compound in the next assay: COc1cc(Nc2ncc3c(n2)-c2ccc(Cl)cc2C(c2c(F)cccc2OC)=NC3)ccc1C(=O)O [alisertib]
The assay is described as above. A digest of the protocol:
as §1
In the case of DDR1 isoform 5 (UniProt Q08345), the log2 fold change was 0. Regarding CNIH4 (UniProt Q9P003), the log2 fold change was 0.1.

Turning to CHFR (UniProt Q96EP1), the log2 fold change is 0.033. Take DHRS13 (UniProt Q6UX07): the log2 fold change is -0.211.

With CSDE1 isoform 3 (UniProt O75534), the log2 fold change was -0.011. On to CLIP1 isoform 2 (UniProt P30622), for which the log2 fold change was -0.033. Still for that read-out and setting: with CLASP2 (UniProt O75122) the figure was 0.182. Still for that read-out and setting: under DONSON (UniProt Q9NYP3) stands -0.05; under DAZAP1 (UniProt K7EQ02), 0.071; under CLASP1 isoform 4 (UniProt Q7Z460), 0.063. With COL6A3 (UniProt P12111), the log2 fold change is -0.323. Same read-out and setting: under CRLS1 (UniProt Q9UJA2) stands 0.076. On to DHX32 (UniProt Q7L7V1), for which the log2 fold change is 0.017. Take CSNK1D (UniProt P48730): the log2 fold change is 0.

Regarding CINP isoform 3 (UniProt Q9BW66), the log2 fold change was 0. Regarding DNM2 isoform 4 (UniProt P50570), the log2 fold change was -0.007.
